This passage reports Percent Effect results from ChEMBL document CHEMBL3988442, “University of Dundee, Small-Polar-MMV Screening Library” (2021).

The test system of this assay is Trypanosoma cruzi. The assay can be described thus: Trypanosoma cruzi phosphomannomutase and mannose-1-phosphate guanylyltransferase assay. In kind it is functional. The arrangement: scale not given: direction of the effect not stated beside the values. To be noted: 10 µM.
As to `Cc1ccccc1CNC(=O)CN1CCN(Cc2nccn2C)CC1`, the Percent Effect was 2.74%.

In the case of `CCC(=O)N1CCC2(CC1)c1nc[nH]c1CCN2S(C)(=O)=O`, the Percent Effect turned out to be 4.18%.

Turning to `Cc1cc(C)n(-c2cncc(NCCNC(=O)CC3CCCC3)n2)n1`, the Percent Effect was 0.489%.

As to `Cn1ccnc1CNC(=O)N(CCCO)C1CCCc2ccccc21` (stereo not given), the Percent Effect stood at 2.43%.

Consider `Cc1cccc(CCC(=O)N2CCOCC2c2c(C)n[nH]c2C)c1` (stereo not given), for which the Percent Effect was -3.33%.

For `COc1ccc(CC(=O)N2CCCCC2Cn2cccn2)cc1OC` (stereo not given), the Percent Effect worked out at 0.682%.

Consider `O=C(c1ccc[nH]1)N1CCC2(CC1)C(=O)Nc1ccccc12`, for which the Percent Effect amounted to 6.35%.

Take `Cc1ccc(CN2CCCC3(COCCN(Cc4c[nH]nn4)C3)C2)o1` (stereo not given): the Percent Effect was found to be 0.965%.

`CCSc1ccc(C(=O)Nc2c(C)nn(C(C)C)c2C)cn1`: the Percent Effect is -0.198%.

With `N#CC1(C(=O)N2CCN(Cc3cscn3)CC2)CCCC1`, the Percent Effect is -8.78%.

As to `CN(C)C(CNC(=O)c1cc2c([nH]c1=O)CCCC2=O)c1ccsc1` (stereo not given), the Percent Effect was 4.55%.

For `Cn1nccc1C1CCN(CC(O)c2cccc(F)c2)CC1` (stereo not given), the Percent Effect came to 6.89%.

As for `CC(C)N1CCC(Cc2cnc(-c3cccc(C(=O)O)c3)cn2)C1` (stereo not given), the Percent Effect turned out to be 1.19%.

`Cc1cn2c(n1)CCC(NC(=O)CCn1cncn1)C2` (stereo not given): the Percent Effect was -3.64%.

For the compound `Cc1nc(CN(Cc2cccs2)C2CCS(=O)(=O)C2)oc1C` (stereo not given), the Percent Effect is -3.27%.

For `c1csc(-c2nc(CN3CCOC(Cn4cccn4)C3)co2)c1` (stereo not given), the Percent Effect stood at 6.32%.

Turning to `CC1N(CC2CC2)C(=O)COC12CCN(Cc1nccs1)CC2` (stereo not given), the Percent Effect was found to be 5.56%.

Regarding `Cc1nn(CC(=O)N2CCN(c3ccccc3F)CC2)c(C)c1Cl`, the Percent Effect is 1.87%.

With `c1nc2c(c(C3CC3)n1)CCN(CC1CCOC1)CC2` (stereo not given), the Percent Effect is 8.31%.

For the compound `Cc1nc(CN2CCCC(NCCOc3ccccc3)C2)no1` (stereo not given), the Percent Effect was -1.98%.

For `COc1c(C2CCCN2C(=O)c2cc(Cl)c[nH]2)c(C)nn1C` (stereo not given), the Percent Effect was -0.781%.

On to `Cc1cc(C)c2cc(CNCc3ccccc3)c3nn(C)c(=O)n3c2c1`, for which the Percent Effect came out at 2.96%.

With `CC(O)CN(CC(=O)NC(=O)NC1CC1)c1ccccc1` (stereo not given), the Percent Effect is -2.64%.

As to `Cc1cc(C)c2nc(CN3CCCC(c4cc[nH]n4)C3)cc(O)c2c1` (stereo not given), the Percent Effect was -3.28%.

For `CCOc1ncccc1NC(=O)c1cc(C)c(C)s1`, the Percent Effect is -2.82%.

For `CN(C)CC(=O)N1Cc2nc(C(=O)NCc3ccncc3)oc2C1`, the Percent Effect worked out at 3.86%.

As for `CCn1cnnc1CNC(=O)CCC(=O)c1ccc2c(c1)OCCO2`, the Percent Effect was determined as 6.7%.

Take `CC(Oc1ccccc1C(F)(F)F)C(=O)NS(=O)(=O)C(C)C` (stereo not given): the Percent Effect was 4.88%.

Consider `Cn1c(C2CC2)nc2c1CCN(CC(=O)Nc1nncs1)C2`, for which the Percent Effect was -2.06%.

In the case of `N#Cc1ncn(CCC(=O)Nc2ccc(Cl)cc2F)n1`, the Percent Effect was 1.39%.

As for `Cc1cn2c(n1)CCC(NC(=O)c1nc(C)ncc1Cl)C2` (stereo not given), the Percent Effect is 4.41%.

`CN(C)c1ncc(CN2CCOC(C(=O)Nc3ccccc3)C2)cn1` (stereo not given): the Percent Effect worked out at 2.36%.

In the case of `CC(=O)Nc1cc(C(=O)N2CCOCC2c2ccc(C)o2)ccc1F` (stereo not given), the Percent Effect was -2.43%.

With `Cc1cnccc1CN1C[C@@H](O)[C@H](Oc2ccccc2)C1`, the Percent Effect stood at 0.593%.

Consider `CC1=N[C@@]2(CC[C@@H]3CN(S(=O)(=O)N(C)C)C[C@@H]32)C(=O)N1CC(C)C`, for which the Percent Effect is -6.75%.

Take `CCCS(=O)(=O)N1CCN(c2cc(-n3nc(C)cc3C)nc(C)n2)CC1`: the Percent Effect turned out to be 7.57%.

Regarding `O=C(O)c1nnn(Cc2cccc(C(F)(F)F)c2)c1-c1cccnc1`, the Percent Effect was -4.13%.

As to `CC(C)(N)CN1CCC(c2nnc(CN3CCCC3)n2C2CC2)CC1`, the Percent Effect is -0.0974%.

With `Cc1cccc(CNC(=O)CNc2cc(CO)ccc2Cl)c1`, the Percent Effect is -1.27%.

In the case of `COCC1CC2(CCN(Cc3cnn(C)c3)CC2)CN1c1ncccn1` (stereo not given), the Percent Effect is 7.38%.
